The campaign covered roughly 13,000 compounds. About 3,200 (25%) showed an effect of 50% or more. The list shows a part of the results.
Tested on: P. falciparum stage V gametocytes
Set-up: BacTiter-Glo ATP luminescence viability of purified stage V gametocytes in 384-well plates, per cent inhibition versus DMSO
Settings: 48 h, 5 µM; inhibitor

Compound | % Inhibition [%]
COc1ccc(NS(=O)(=O)c2ccc(Oc3nc(C)nc4sc5c(c34)CCCC5)cc2)cc1 [TCMDC-124337] | 4.693
CCN1CCC(N(Cc2ccc(-c3ccc(C(F)(F)F)cc3)cc2)C(=O)Cn2c(CCc3cccc(F)c3F)cc(=O)c3ccccc32)CC1 [TCMDC-141119] | 110.1
N=C(N)c1cc(Br)cc(NC(=O)Nc2cc(Br)cc(C(=N)N)c2)c1 [TCMDC-124180] | -21.96
CCCC(=O)NC(NC(=S)Nc1ccc([N+](=O)[O-])cc1)C(Cl)(Cl)Cl (centres unmarked) [TCMDC-125817] | 27.07
FC(F)(F)c1cc(Nc2ccc(Oc3ccccc3)cc2)c2cc(-c3ccncc3)ccc2n1 [TCMDC-138549] | -36.95
CC(=O)NCCNc1nccc(N2CCc3ncnc(Nc4ccc(OCc5ccccn5)c(Cl)c4)c3C2)n1 [TCMDC-135447] | 3.253
CC(c1cccc(S(=O)(=O)NCc2ccc(Cl)cc2Cl)c1)N1CCC(N2CCCCC2)CC1 (centres unmarked) [TCMDC-133564] | -22.09
Cc1oc(-c2cccc(Oc3ccccc3)c2)nc1CN(Cc1cnn(C)c1)C(C)C [TCMDC-124609] | -17.42
COc1cccc(CNC(=O)NC2CCN(c3ccnc(Nc4cc(OC)c(OC)c(OC)c4)n3)C2)c1 (centres unmarked) [TCMDC-133628] | 38.97
CC(C)c1cccc(OCC2CCN(c3ccc(C(=O)Nc4ccccc4)cn3)CC2)c1 [TCMDC-134261] | 7.313
COc1ccc(CCCCN2C(=O)C(c3ccccc3)(c3ccccc3)N=C2N)cc1 [TCMDC-136522] | -62.46
COC(=O)C(NC(=O)c1ccc(-c2ccc(-c3nc4ccccc4[nH]3)s2)cc1)c1ccc(O)cc1 (stereo not drawn) [TCMDC-132371] | -16.97
CC1CN(c2cc(=O)n(Cc3cccc(NC(=O)Nc4ccc(-c5ccccc5)cc4)c3)cn2)CC(C)N1 (stereo not drawn) [TCMDC-133365] | -7.987
CCN(CC)CCCC(C)Nc1cc(C=Cc2ccccc2Cl)nc2cc(Cl)ccc12 (stereo not drawn) [TCMDC-124294] | 59.52
CN1CCN(CCCN(Cc2cccc(-c3ccc(CNCc4ccc5c(c4)OCO5)cc3)c2)C(=O)CCC2CCCC2)CC1 [TCMDC-140557] | 65.31
CN1CCCC(CN2CCN(Cc3ccc(-c4ccc(-c5nc6ccc(F)cc6[nH]5)cc4)cc3)CC2)C1 (centres unmarked) [TCMDC-133908] | 90.06
ON=C(c1nc2ccccc2[nH]1)c1nc2ccccc2[nH]1 [TCMDC-125758] | 102.3
O=C1COc2ccccc2N1C/C=C(\CN1CCC(c2ccccc2)CC1)c1cc(Cl)cc(Cl)c1 [TCMDC-134528] | -40.54
Clc1ccc(Cl)c2[nH]c(CNCCCNc3nc4ccccc4[nH]3)cc12 [TCMDC-139957] | 50.82
CC(=O)c1ccc(NC(=O)Nc2ccc(N(C)c3ccnc(NC4CC4)n3)cc2)cc1 [TCMDC-138767] | 82.68
COc1ccc(C2CC(c3ccccc3O)=NN2C(=O)c2ccco2)cc1OC (centres unmarked) [TCMDC-125347] | -56.68
O=C(Cn1c(=O)cnc2ccccc21)Nc1cccc(C(=O)Nc2cccc(C(F)(F)F)c2)c1 [TCMDC-125468] | 18.7
Cc1ccc2ccccc2c1CCCON1C(N)=NC(N)=NC1(C)C [TCMDC-131758] | 22.75

Compound | % Inhibition [%]
O=c1cc(NCCCNCc2cccc(Oc3ccccc3)c2)[nH]c2ccccc12 [TCMDC-139309] | 31.54
COc1ccc(Nc2nccc(-c3ccc4ccnc(NCCCCN)c4c3)n2)cc1 [TCMDC-136642] | 94.8
O=C(Nc1cc(F)cc(-c2cccnc2)c1)c1ccc2c(=O)n(Cc3ccccc3)cnc2c1 [TCMDC-132372] | 12.04
Cc1ccc(C)c(S(=O)(=O)NCC2CCN(Cc3ccc(O)cc3)CC2)c1 [TCMDC-141802] | 45.59
CC(CNc1nc(NCC(c2ccccc2)c2ccccc2)c2[nH]cnc2n1)c1ccccc1 (stereo not drawn) [TCMDC-131859] | -14.76
CCCCNc1c(C(=O)OCC)c(C)nc2c1[nH]c1ccccc12 [TCMDC-131541] | -37.58
COc1cc2nc(N3CCC(CNC(=O)c4ccc(-c5ccc(Cl)cc5)cc4)CC3)nc(N)c2cc1OC [TCMDC-138718] | 145.1
CCC(C)c1ccc(Nc2nc(C)cc(N(CC)CCCN3CCCCC3)n2)cc1 (centres unmarked) [TCMDC-132456] | -18.05
COc1c(Br)cc(Br)cc1-c1ccc(CN2C3CCCC2CCC3)[nH]1 [TCMDC-138965] | -8.76
OCC1CCN(Cc2ccc(-c3cccc(-c4nc5ccc(C(F)(F)F)cc5[nH]4)c3)cc2)CC1 [TCMDC-133130] | -16.83
Cc1cc(-c2ccc(CNC3CCN(C)CC3)cc2)ccc1S(=O)(=O)NCc1ccccc1 [TCMDC-132474] | 44.56
CCn1c(Sc2ccc(C#N)c([N+](=O)[O-])c2)nnc1-c1cc(OC)cc(OC)c1 [TCMDC-135587] | 21.42
O=c1cc(N2CCCNCC2)c(Cl)nn1Cc1ccc(NS(=O)(=O)c2ccc(Oc3ccccc3)cc2)cc1 [TCMDC-141692] | 2.781
CC(C)(C)c1ccc(-c2nnc(N)nc2N)cc1 [TCMDC-137284] | -12.55
CC(C)OC(=O)c1cccnc1SCC(=O)Nc1ccc(C(F)(F)F)cc1Cl [TCMDC-123575] | -93.91
CN(C)c1ccc(C(c2ccc(N(C)C)cc2)c2cc([N+](=O)[O-])ccc2Cl)cc1 [TCMDC-124088] | -4.747
COc1ccc2cc(-c3nc(-c4c(Cl)cccc4Cl)[nH]c3-c3ccnc(NCCCN4CCCCC4C)c3)ccc2c1 (centres unmarked) [TCMDC-141247] | 95.77
O=c1cc(NCCCNCc2ccc(Cl)c(Cl)c2)[nH]c2cc(F)cc(F)c12 [TCMDC-139408] | -8.545
COc1ccc(-c2cccc(NC(=O)c3cccc(Cl)c3)c2)cc1CN1CCCN(C)CC1 [TCMDC-132614] | -18.61
CN1CC[C@@H](Oc2cc(Nc3nc(-c4ccc(C#N)cc4)cs3)ccc2Cl)C1 [TCMDC-136291] | 12.39
O=C(Nc1ccc(-c2nc3ccccc3[nH]2)cc1)c1cccc(S(=O)(=O)N2CCCC2)c1 [TCMDC-125262] | -9.526
CCN1CCN(c2cc(C)c3cc(NC(=O)c4cncc(Br)c4)ccc3n2)CC1 [TCMDC-125571] | -6.09
C=C(C)CSc1nc2c(c(=O)n1Cc1ccco1)C1(CCCCC1)Cc1ccccc1-2 [TCMDC-123895] | 6.726

Compound | % Inhibition [%]
Cc1cccc2[nH]c(-c3cccc(-c4ccc(NC(=O)C(C)(C)c5ccccn5)cc4)c3)nc12 [TCMDC-137053] | 15.43
Cc1cc(N[C@@H](Cc2ccccc2)C(=O)Nc2ccccc2)nc(Nc2ccccc2)n1 [TCMDC-134736] | -2.834
Cc1ccc(NC(=O)NC2CCN(c3ccnc4cc(Cl)ccc34)C2)cc1 (centres unmarked) [TCMDC-133651] | 27.92
CCC(=O)NC(c1ccco1)c1cc(Cl)c2cccnc2c1O (stereo not drawn) [TCMDC-123650] | -55.25
COc1ccc(NC(=O)Nc2ccc(Nc3nc(C)cc(N(C)C)n3)cc2)cc1 [TCMDC-124960] | 1.588
CCc1cc(NCc2ccncc2)nc(Nc2ccc(F)cc2)n1 [TCMDC-134015] | 15.5
Cc1cc(NC(=O)Nc2ccc3nc(C)oc3c2)c2cc(Cl)ccc2n1 [TCMDC-140076] | 38.43
O=S(=O)(NC1CCN(c2ccnc3cc(Cl)ccc23)C1)c1cccc(F)c1 (centres unmarked) [TCMDC-133657] | -15.22
CCN1CCC(N(CCCCCCCCc2ccc(C(F)(F)F)cc2)C(=O)Cn2c(CCc3cccc(F)c3F)cc(=O)c3ccccc32)CC1 [TCMDC-141376] | 107.2
Cc1[nH]c(C)c(-c2ccc(OCc3cc(C(F)(F)F)cc(C(F)(F)F)c3)nc2)c(=O)c1Cl [TCMDC-135814] | 52.24
CC(C)N1CCN(C(=O)c2ccc(CNCCCN3CCN(c4ccccc4C(F)(F)F)CC3)s2)CC1 [TCMDC-136704] | 40.48
CC(=O)c1c(CC(=O)O)c2ccccc2n1O [TCMDC-131414] | 58.24
CCCC(=O)NC(c1ccc(C(C)C)cc1)c1ccc2cccnc2c1O (centres unmarked) [TCMDC-123884] | 62.61
CCCC(CNCc1cccc(OC(F)(F)F)c1)CNc1cc(=O)c2ccccc2[nH]1 (centres unmarked) [TCMDC-139429] | 83.68
COc1ccc(C=C2SC(=O)NC2=Nc2ccccc2)c(OC)c1 [TCMDC-123697] | 23.55
CCn1cc(-c2nc(-c3cc(OC)cc(OC)c3)no2)c(=O)c2ccccc21 [TCMDC-125155] | 51.09
CC(=O)NCCCCC1NC2(C(=O)N(Cc3ccc(C(C)(C)C)cc3)c3ccccc32)C2C(=O)N(C3CCCCC3)C(=O)C12 (centres unmarked) [TCMDC-139771] | 5.053
Cc1ccc(CON2C(N)=NC(N)=NC2(C)C)cc1C [TCMDC-131660] | 9.174
N#Cc1ccc(CN2CCC(Oc3ccc(NC(=O)c4ccsc4)cc3Cl)C2)cc1 (centres unmarked) [TCMDC-133961] | 27.45
Cc1ccc(NC(=O)NC2CCN(c3ccnc4ccccc34)CC2)cc1 [TCMDC-133588] | 13.19
COc1ccc(CCn2c(=N)c(C(=O)NCc3ccccc3)cc3c(=O)n4cccc(C)c4nc32)cc1 [TCMDC-124473] | 6.095
COc1cccc(C(=O)C2CC2CN2CC=C(c3c(C)[nH]c4ccccc34)CC2)c1 (centres unmarked) [TCMDC-136874] | 78.13

Reference: PMC4552634, “A New Set of Chemical Starting Points with Plasmodium falciparum Transmission-Blocking Potential for Antimalarial Drug Discovery” (PLoS ONE, 2015)
